High-throughput results (PubChem BioAssay)
Shown are actives, neighbours in structure and some others; about 3.8% of the full set was active somewhere.
SKOV3 invasion – Primary qHTS assay for Inhibitors of ovarian cancer metastasis using an organotypic tumor microenvironment (TME) model | SKOV3ip1-GFP adhesion/invasion on 3D omental model, fluorescence | Potency, µM (doses to about 45.8 µM), without a hit: at the top dose activity change, negative = inhibition, actives largely listed as inhibitors | 0.1% of 46,000 active;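 note: potency is the fitted concentration of half-maximal effect; plate controls were DMSO wells for no effect and tomatine positive control wells for full effect; nearly all actives have a fitted effect of over 65% in size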
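A 3D layer of primary human omental fibroblasts, mesothelial cells, fibronectin and collagen I, grown 48 hr, received SKOV3ip1-GFP cells in serum-free medium plus compounds at 0.36-46 umol/L. After 2 hr RT and 16 hr 37 C, fixed adherent GFP cells were counted; normalized to DMSO and tomatine.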
FH mod – Identification of activators of human fumarate hydratase by quantitative high-throughput screening. FH coupled MDH/diaphorase resazurin fluorescence, 15 min. 0.22% of 54,000 active. Potency, µM (doses to about 79.9 µM), inactives show at the highest dose activity change, negative = inhibition, actives largely listed as inhibitors; note: potency is the fitted concentration of half-maximal effect; % is set by controls: 0 for no effect and ±100 for the full control effect; the screen sought activators but most active calls are inhibition curves; nearly all actives have a fitted effect of over 45% in size
NTMT1 inhibitor – Primary qHTS for Inhibitors of N-terminal methyltransferase 1 (NTMT1): MTaseGlo Assay; N-terminal Xaa-Pro-Lys N-methyltransferase 1 (Homo sapiens), Q9BV86; NTMT1 MTase-Glo SAH luminescence, purified enzyme; Potency, µM (series often up to 114 µM), for inactives: at the top dose activity change, negative = inhibition, hits mostly inhibitors; 2.5% of 59,000 active;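 note: potency is the fitted concentration of half-maximal effect; plate controls were DMSO vehicle for no effect and no enzyme for full effect; nearly all actives have a fitted effect of over 65% in size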
Target sequence (Q9BV86 whole entry, looked up): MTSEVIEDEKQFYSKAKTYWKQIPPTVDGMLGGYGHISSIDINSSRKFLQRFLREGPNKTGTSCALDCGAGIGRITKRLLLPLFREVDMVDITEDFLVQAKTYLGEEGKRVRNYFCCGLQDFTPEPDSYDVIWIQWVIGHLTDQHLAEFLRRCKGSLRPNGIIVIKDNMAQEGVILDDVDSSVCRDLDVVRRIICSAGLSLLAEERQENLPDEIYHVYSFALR
GPR32 ag – qHTS for Agonists of Human Resolvin D1 Receptor DRV1; activation, % at 76.9 µM; Probable G-protein coupled receptor 32 (Homo sapiens), O75388; CHO-K1 GPR32 beta-arrestin PathHunter luminescence, 90 min; zero percent set by DMSO-only wells; 2.5% of 48,000 active;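 active = activation of at least 60% and not above a set upper limit, about 1 call in 100 departs from these limits; inconclusive = activation of 40% to 60%, or above that upper limit; inactive = activation under 40%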; note: 0% is about no effect
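Agonism was scored as beta-arrestin recruitment to ProLink-fused GPR32 in stably transfected CHO-K1 cells, giving a chemiluminescent beta-Gal signal; compounds were incubated 90 min at 37 °C.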
DYRK1A KinaseGlo – Assay for Inhibitors of Dual-Specificity Tyrosine-(Y)-Phosphorylation Regulated Kinase 1A (Kinase-Glo assay) | shares compounds with NTMT1 inhibitor | recombinant DYRK1A, Kinase-Glo ATP depletion luminescence | Potency, µM (top dose mostly 76.9 µM), inactives show at the top dose activity change, negative = inhibition, actives largely listed as inhibitors | 80% of 100 active
USP2a K63 – Confirmation Assay for Inhibitors of Ubiquitin-specific Protease USP2a Using CHOP2 as the Reporter: K633 | shares compounds with NTMT1 inhibitor | USP2 cleavage of DiUb K63-3IQF, fluorescence kinetic | Potency, µM (series often up to 57.5 µM), for inactives: at the top dose activity change, negative = inhibition, actives largely listed as inhibitors | 80% of 30 active | AID 652172, 2013
Casp6 counter – qHTS for Inhibitors of Ubiquitin-specific Protease USP2a Using CHOP2 as the Reporter: Caspase 6 Assay; Caspase 6 enzyme, Caspase-Glo 6 luminescence; 30 tested, under 10 active; shares compounds with NTMT1 inhibitor; AID 652277, 2013; activity change, negative = inhibition, % at 46.1 µM
NNMT inh – Counterscreen qHTS for Inhibitors of N-terminal methyltransferase 1 (NTMT1): NNMT MTaseGlo assay; shares compounds with NTMT1 inhibitor; NNMT MTase-Glo luminescence, SAH detection; Potency, µM (series often up to 57.1 µM), without a hit: top-dose activity, negative = inhibition, hits mostly inhibitors; 10% of 120 active
Target sequence (P40261 whole entry, looked up): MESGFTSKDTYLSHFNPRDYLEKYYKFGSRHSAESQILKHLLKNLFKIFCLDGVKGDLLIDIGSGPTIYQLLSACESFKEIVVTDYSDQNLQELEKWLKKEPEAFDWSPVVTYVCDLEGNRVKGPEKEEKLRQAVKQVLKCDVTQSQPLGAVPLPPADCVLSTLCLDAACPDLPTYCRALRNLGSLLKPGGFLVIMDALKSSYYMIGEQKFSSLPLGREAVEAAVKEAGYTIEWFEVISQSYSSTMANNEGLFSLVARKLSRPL
* hit, by the source's call; i = inactive; ? = inconclusive; . = no result shown; [ ] = remark or other dose. Unless noted, calls come from the whole dose curve; as a rule, active = well fitted curve in the direction sought with a large enough effect; inconclusive = small, poorly fitted or top-dose-only effect, or another doubt; inactive = no such curve, though single readings can be large; an effect the other way counts as inactive or inconclusive.

SMILES	SKOV3 invasion	FH mod	NTMT1 inhibitor	GPR32 ag	NNMT inh	others
COc1ccc(C(=O)COC(=O)CCCC(=O)Nc2ccc(C(C)=O)cc2)cc1	9%	-11%	20%	19	.
CC(C)(C)NC(=O)c1ccc2nc(CCc3ccccc3)oc2c1	3%	-1%	-6%	-3	.
COCCCNC(=O)CCCN1C(=O)CCn2nc(-c3cccn3C)cc21	2%	-14%	5%	-9	.
Cc1cccc(-c2nc3c4ccccc4n(Cc4cccc(Cl)c4)c(=O)n3n2)c1	9%	-13%	15%	-13	.
Cc1cc(F)ccc1S(=O)(=O)Nc1cnccc1C(=O)Nc1nc(-c2ccccc2)cs1	.	.	18%	.	.	USP2a K63=1.9µM*;Casp6 counter=3
CCOC(=O)c1ccoc1-c1ccc2ncnc(NCCc3cnc[nH]3)c2c1	.	.	-9%	.	.	DYRK1A KinaseGlo=?
COc1ccc(CNC(=O)C(Cc2ccccc2)NS(=O)(=O)c2ccc3c(c2)CCN3C(C)=O)cc1 (stereo not drawn)	4%	-6%	?	12	.
CCC(C)NC(=O)Cn1c(=O)cc(-c2ccccc2)c2c(C)nn(C)c21 (stereo not drawn)	14%	-46%	-1%	10	.
Cc1ccc(CNc2ncnc3ccc(-c4ccoc4)cc23)o1	.	.	-5%	.	.	DYRK1A KinaseGlo=6.5µM*
COc1ccc2nc(-c3cc(OC)c(OC)c(OC)c3)cc(C(=O)NCC(=O)Nc3ccc(C(C)=O)cc3)c2c1	.	-15%	5%[57.5 µM]	.	?
N#C/C(=C\c1ccc(-c2ccc(Br)cc2)o1)C(=O)Nc1ccccc1O	-1%	-1%	-11%	12	.
Cc1nc(CNc2ncnc3ccc(-c4ccoc4C)cc23)cs1	.	.	-3%	.	.	DYRK1A KinaseGlo=7.3µM*
COc1cccc(CNc2ncnc3onc(C)c23)c1	-2%	-1%	9%	33	.
Cc1occc1-c1ccc2ncnc(NCCc3cnc[nH]3)c2c1	.	.	?	.	.	DYRK1A KinaseGlo=9.2µM*
CCOc1ccccc1CNS(=O)(=O)c1csc(C(N)=O)c1	i	9%	-1%	-7	.
COc1cc2ncnc(Nc3cccc(I)c3)c2cc1OC	.	-4%	22µM*	.	?
O=C(O)c1ccnc2cc(-c3nc4ccccc4n3CCN3CCCCC3)sc12	.	13µM*	-18%[57.5 µM]	.	-6%
Oc1cccc(Nc2ccnc3[nH]c4ccccc4c23)c1	.	-15%	?	.	.
COc1cc2nc(NCCc3ccc(Cl)cc3)n3nc(-c4ccccc4)nc3c2cc1OC	-5%	-13%	15%	10	.
Cc1nc(CNc2ncnc3ccc(-c4oc(-c5ccccc5)nc4C)cc23)cs1	.	.	?	.	.	DYRK1A KinaseGlo=?
Cn1ccc2cc(-c3ccc4ncnc(NCc5cccs5)c4c3)ccc21	.	.	-6%[57.5 µM]	.	.	DYRK1A KinaseGlo=?
Cc1ccc(OCCSc2nc3ccccc3n2CC(=O)N2CCCCC2)cc1C	13%	-18%	18%	3	.
CN(C)c1ccc(Nc2nc(N)n(C(=O)c3c(F)cccc3F)n2)cc1	18%	-25%[53.3 µM]	?	.	-13%
CC(C=CC1=C(C)CCCC1(C)C)=CC=CC(C)=CC(=O)O	-24%	11%[53.3 µM]	13%[57.5 µM]	.	.
COc1cc2ncnc(Nc3ccc(F)c(Cl)c3)c2cc1NC(=O)C=CCN1CCCCC1	-1%	5%[53.3 µM]	-28%[57.5 µM]	.	.
OCCn1cc(-c2cnc3nnn(Cc4ccc5ncccc5c4)c3n2)cn1	-22%	-1%	-2%[57.5 µM]	.	-19%
c1nc(NCCc2cnc[nH]2)c2cc(-c3ccoc3)ccc2n1	.	.	-2%	.	.	DYRK1A KinaseGlo=4.1µM*
COc1ccc(-c2nn(-c3ccc(F)cc3)c3c2cnc2cc4c(cc23)OCO4)cc1	-5%	-2%	3%	0	.
NC(=O)c1cccc(-c2cc(OC(=O)NC3CCCCC3)ccc2O)c1	.	-12%	?	.	-18%
